Test results taken from the supplement of paper PMC3545927.
Some of the results follow. No count for the full screen is at hand.

Target: furin, P09958
Assay: furin cleavage Z-score vs untreated control; higher = more cleavage, active = 3.5 or more, inactive = 1 or less, 8 variable residues between constant flanks
Method in brief: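 Furin cleavage was scored on 8-mer peptides joined to a cDNA oligonucleotide and bound to magnetic beads at the N-terminus. Digestion with purified furin (1:10 enzyme:substrate, 0.01 ml, 50 mM HEPES pH 7.5, CaCl2, NaCl) lasted 7.5, 15 or 30 min. Freed DNA was tagged with adapters by PCR, sequenced and counted; the cleavage Z-score is the lowess-adjusted log count versus furin-free reactions, scaled by median absolute deviation.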

furin, P09958, sequence (P09958 whole entry): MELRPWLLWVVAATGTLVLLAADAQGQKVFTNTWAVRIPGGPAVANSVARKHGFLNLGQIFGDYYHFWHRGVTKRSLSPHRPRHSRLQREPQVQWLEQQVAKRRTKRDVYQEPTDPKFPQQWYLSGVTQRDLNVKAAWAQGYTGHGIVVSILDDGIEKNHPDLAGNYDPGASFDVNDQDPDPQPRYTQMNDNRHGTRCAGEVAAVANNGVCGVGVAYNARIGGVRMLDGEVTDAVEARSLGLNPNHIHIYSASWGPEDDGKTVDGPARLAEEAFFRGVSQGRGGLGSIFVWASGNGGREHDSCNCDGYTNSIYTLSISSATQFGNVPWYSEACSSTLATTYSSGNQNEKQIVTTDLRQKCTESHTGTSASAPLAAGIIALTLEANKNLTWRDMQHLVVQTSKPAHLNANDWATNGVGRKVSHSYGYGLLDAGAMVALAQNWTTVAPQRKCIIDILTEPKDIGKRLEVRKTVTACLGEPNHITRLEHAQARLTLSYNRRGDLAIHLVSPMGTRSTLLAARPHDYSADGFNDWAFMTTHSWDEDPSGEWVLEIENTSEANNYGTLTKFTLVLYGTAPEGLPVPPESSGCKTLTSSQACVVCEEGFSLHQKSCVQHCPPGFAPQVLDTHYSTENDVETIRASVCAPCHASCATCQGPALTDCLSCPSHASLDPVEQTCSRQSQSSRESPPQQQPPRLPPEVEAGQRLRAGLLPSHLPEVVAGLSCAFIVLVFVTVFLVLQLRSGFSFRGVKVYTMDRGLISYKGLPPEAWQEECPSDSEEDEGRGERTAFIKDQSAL

Sequence	furin cleavage Z-score (7.5 min)	furin cleavage Z-score (15 min)	furin cleavage Z-score (30 min)
CAEVPCHRPSAGNASASA [HC2312]	0.893 (inactive)	0.385 (inactive)	0.669 (inactive)
CAHAYRHRRLAGNASASA [FS-1531]	0.687 (inactive)	2.16	3.53 (active)
CACTCGSSDLAGNASASA [HC722]	-1.16 (inactive)	-3.51 (inactive)	-0.486 (inactive)
CAALCRHRRLAGNASASA [FS-154]	4.73 (active)	5.6 (active)	6.55 (active)
CAHAYRPGRRAGNASASA [FS-247]	-0.291 (inactive)	-0.643 (inactive)	1.65
CAGIMHTRCHAGNASASA [HC1172]	1.75	2.22	0.438 (inactive)
CARASRAKRRAGNASASA [FS-1477]	11.9 (active)	12.4 (active)	8.04 (active)
CARASRNKRPAGNASASA [FS-1559]	0.256 (inactive)	-0.194 (inactive)	0.132 (inactive)
CACPRRAKRRAGNASASA [FS-119]	4.82 (active)	4.82 (active)	5.05 (active)
CARASRSIRIAGNASASA [FS-2893]	3.6 (active)	6.75 (active)	7.27 (active)
CARASRGGGGAGNASASA [FS-2891]	-0.8 (inactive)	-0.464 (inactive)	-0.232 (inactive)
CARATRKIGIAGNASASA [FS-2132]	-0.496 (inactive)	-1.56 (inactive)	-0.101 (inactive)
CAEVPCHKPSAGNASASA [HC2374]	0.115 (inactive)	1	-0.202 (inactive)
CADFMEECSQAGNASASA [HC1807]	0.00727 (inactive)	-0.301 (inactive)	-1.48 (inactive)
CAMCAVHPTLAGNASASA [HC599]	-1.6 (inactive)	-0.0857 (inactive)	-0.861 (inactive)
CAFYGKAIPLAGNASASA [HC848]	0.497 (inactive)	-0.506 (inactive)	-2.2 (inactive)
CATCGFADLMAGNASASA [HC224]	-0.244 (inactive)	-0.821 (inactive)	-0.0608 (inactive)
CANILRKARSAGNASASA [FS-366]	9.27 (active)	9.75 (active)	7.85 (active)
CATWLKAKLMAGNASASA [HC1157]	3.1	1.6	3.5 (active)
CALWARMILMAGNASASA [HC1580]	-0.179 (inactive)	-0.799 (inactive)	-1.16 (inactive)
CANNARAARSAGNASASA [FS-1547]	5.1 (active)	5 (active)	5.02 (active)
CATLLRAARSAGNASASA [FS-1659]	4.67 (active)	4.38 (active)	3.86 (active)
CATTPCSGQWAGNASASA [HC1922]	-0.163 (inactive)	-0.899 (inactive)	-0.665 (inactive)
CAVYTFYGMWAGNASASA [HC554]	-0.934 (inactive)	-0.697 (inactive)	-0.425 (inactive)
CASTPCSWHLAGNASASA [HC2528]	1.37	0.165 (inactive)	-0.0279 (inactive)
CASTPCSAQLAGNASASA [HC2562]	-1.59 (inactive)	0.487 (inactive)	0.259 (inactive)
CAEGEVPCHRAGNASASA [HC2456]	1.8	1.4	0.687 (inactive)
CAGLYHVTNDAGNASASA [HC260]	0.615 (inactive)	-1.34 (inactive)	-0.664 (inactive)
